Nrf2 block = Nrf2 pathway inhibition; A549 ARE-Fluc reporter, luciferase luminescence, 18-24 h; actives 2.1% (n = 360,000); Potency, µM (doses to about 46 µM), usual class: inhibitors; note: nearly all actives have a fitted effect of over 60% in size
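Nrf2 activity is the BugLite luminescence, read 15 min after reagent at room temperature, following CellTiter-Fluor cytotoxicity readout (30 min, 37C). Compound titrations were applied for 18-24 h to 5000 A549 ARE_Fluc cells/well in 5% FBS OPTI-MEM.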
ATXN2 expr inh = inhibitors of ATXN2 expression | Potency, µM (top dose mostly 57 µM), most hits filed as inhibitors | actives 0.72% (n = 360,000) | HEK-293 ATXN2-luciferase reporter, luminescence, 24 h; note: nearly all actives have a fitted effect of over 55% in size
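qHTS (up to 57 uM final) was run with 24 h compound exposure of reporter cells at 37 °C. Each well was multiplexed: SteadyGlo luminescence measured ATXN2-luciferase expression after a fluorogenic Gly-Phe-AFC viability readout (25 uM final).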
TGFb SMAD3 inh = blocks TGF-b signaling | HepG2 CAGA-GFP TGF-b/SMAD3 reporter, GFP fluorescence, 18 h; TGF-beta stimulated, 500 pg/mL final | Potency, µM (titrated, usually from 46.1 µM), hits mostly inhibitors | actives 1.2% (n = 410,000) | AID 588855; note: nearly all actives have a fitted effect of over 65% in size
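GFP signal (ex488/em500-530) from TGF-beta-stimulated HEPG2 CAGA-GFP cells, 500 pg/mL final, 18 h at 37 degrees C in DMEM plus 1% FBS, normalized to unstimulated and DMSO-stimulated controls.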
A549 tox = A549 cytotoxicity, counter-screen for Nrf2 inhibitors. Potency, µM (top dose mostly 46 µM), actives largely listed as inhibitors. actives 0.16% (n = 390,000). A549 ARE-Fluc cells, CellTiter-Fluor viability, 18-24 h
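Cytotoxicity counterscreen: CellTiter-Fluor fluorescence was measured in A549 ARE_Fluc cells after 18-24 h of compound exposure in a concentration series. The subsequent BugLite luminescent read reports ARE-luciferase activity.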
ATXN viability = cell viability loss in ATXN counter-screen; S2 cells (HEK-293 line with an ATXN2-luciferase reporter) viability, CellTiter-Fluor protease fluorescence, 24 h; Potency, µM (series often up to 56.7 µM), hits mostly cytotoxic; actives 0.49% (n = 400,000); note: nearly all actives have a fitted effect of over 40% in size
HepG2 viability = counter-screen for TGF-b inhibitors: cytotoxicity in HepG2 cells | HepG2 CAGA-GFP viability, ATP luminescence, 18 h | Potency, µM (series often up to 46.1 µM), hits mostly cytotoxic | actives 0.76% (n = 410,000) | AID 588856
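HepG2 CAGA-GFP cells (1000/well, DMEM with 1% FBS) received compound, then TGF-beta at 500 pg/mL final, and were incubated 18 hours at 37 degrees C. Viability was read by CellTiter-Glo luminescence. Media-only wells were set as complete cell-killing and DMSO as no toxicity.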
Hits are given with their value; n = inactive; u = inconclusive; x = no result shown; [ ] = dose if it differs, or a comment. Shown are actives, neighbours in structure and some others; about 3.8% of the full set was active somewhere. Calls come from the whole dose curve; as a rule, active = well fitted curve in the direction sought with a large enough effect; inconclusive = small, poorly fitted or top-dose-only effect, or another doubt; inactive = no such curve, though single readings can be large; an effect the other way counts as inactive or inconclusive.

SMILES	Nrf2 block	ATXN2 expr inh	TGFb SMAD3 inh	A549 tox	ATXN viability	HepG2 viability
CCc1ccc(C(=O)c2cn(Cc3ccccc3)c3cc(OC)c(OC)cc3c2=O)cc1	u	n	u	21µM	u	n
Cc1cccc(C)c1NC(=O)C(NC(=O)CN1C(=O)c2ccccc2C1=O)c1ccccc1 (centres undefined)	n	n	u	n	n	n
CCOC(=O)c1c(C)nc2sc3c(=O)n(-c4ccc(C(C)=O)cc4)nnc3c2c1-c1ccc(OC)cc1	15µM	n	n	n	n	n
CC(C)NC(=S)N=Nc1c(O)[nH]c2ccc(C(C)C)cc12	u	x	u	n	3.5µM	n
CC(=O)c1ccc(-c2ccc([C@H]3[C@H]4C=CC[C@@H](C)[C@@H]4C(=O)N3Cc3ccccc3)c(F)c2)cc1	u	n	u	n	n	n
O=C(CCl)Nc1cccc(Oc2cnccn2)c1	n	u	16µM	n	22µM	n
O=C(CCCOc1ccccc1)Nc1ccc(Cl)c(S(=O)(=O)N2CCOCC2)c1	u	n	u	n	n	n
CCn1c(=O)n(CC)c2cc(N3CCCC3)c(NC(=O)c3cc(Cl)ccc3OC)cc21	21µM	n	n	u	u	n
COc1cc(C(=O)OCC(=O)N2CCC(C)CC2)cc2c1OCCO2	n	x	n	n	u	n
Cc1cc(C(=O)Nn2c(-c3ccc(Br)cc3)nc3ccccc3c2=O)ccc1[N+](=O)[O-]	u	n	13µM	n	n	n
COc1ccc(OC2CCN(S(=O)(=O)c3ccc(F)cc3)CC2)cc1	n	n	n	n	n	n
O=C(NC1CCCCC1)c1nc(C2CCNCC2)oc1-c1ccccc1	x	n	n	x	n	n
Cc1ccc2oc(=O)c3cnn(CC(=O)N4CCN(c5ccccc5F)CC4)c3c2c1	n	x	n	n	x	n
Cc1ccc(C)c(N2CCN(CCCNC(=O)Cn3cccc3C(=O)c3ccccc3)CC2)c1	n	u	n	n	17µM	n
CC(=O)NC(c1ccc(F)c(F)c1)c1nc(-c2ccccc2)cs1 (centres undefined)	x	n	n	x	n	n
COc1ccc(NC(=O)Cn2cnc3c(nc4n3CCCCC4)c2=O)c(OC)c1	u	n	n	n	n	n
O=C(NCc1ccco1)c1ccccc1-c1nc(-c2ccccc2)no1	n	n	n	n	n	2µM
COc1ccc(-c2nc(CN3CCN(c4cc(C)nc(C)c4)CC3)c(C)o2)c2ccccc12	n	11µM	u	n	u	n
O=C(Cn1nc(Cc2cccnc2)c2ccccc2c1=O)N1CCN(c2ccccn2)CC1	n	n	n	n	n	n
CCC1CCCCN1C(=O)CSc1n[nH]c(-c2ccccc2)n1 (centres undefined)	x	x	u	n	x	n
CCN(CC)CCNC(=O)c1cc2c(-c3ccc(Cl)cc3)nn(C)c2s1	n	28µM	11µM	n	x	n
CC(C)(C)OC(=O)N1CCC(c2c(C(=O)Nc3ccc4c(c3)OCO4)cnn2-c2ccc(F)cc2F)CC1	n	x	n	n	x	n
CCOC(=O)C1CCN(C(=O)CSc2nc3ncccc3[nH]2)CC1	n	x	n	n	n	n
Cc1ccc(OCCn2cc(C(=S)N3CCCC3)c3ccccc32)cc1C	u	n	n	n	u	16µM
O=C(C1=C[C@H](c2csc3ccccc23)C[C@H](OCc2ccc(CO)cc2)O1)N1CCCCCCC1	23µM	n	u	n	u	n
SMILES	Nrf2 block	ATXN2 expr inh	TGFb SMAD3 inh	A549 tox	ATXN viability	HepG2 viability
CCOC(=O)c1c(-c2ccc(C)o2)csc1NC(=O)CN1CCCCC1	n	n	u	n	n	n
CCOC(=O)c1c(CSc2ccsc2)n(C)c2cc(Br)c(O)c(CN(C)C)c12	n	x	u	n	n	10µM
CCn1c(SCC(=O)NCc2ccco2)nnc1-c1cccc(N(C)C)c1	x	x	n	x	x	n
O=C(Nc1cc(Cl)ccc1C(=O)O)c1ccc(CN2C(=O)c3ccccc3C2=O)cc1	n	n	n	n	n	n
Cn1c(N)c(C(=O)COC(=O)c2ccc([N+](=O)[O-])o2)c(=O)n(C)c1=O	u	n	13µM	n	n	n
Cc1nc(-c2cccc(NC(=O)c3ccc(-n4cccn4)cc3)c2)cs1	15µM	n	u	n	n	n
c1ccc(CSC2=NNC(c3ccccn3)S2)cc1 (centres undefined)	u	n	u	n	u	n
CC(C)c1ccc(Cn2ccc3c4c(N)nc(NC5CC5)nc4ccc32)cc1	x	24µM	x	x	x	x

Compound activity from PubChem BioAssay.
